Experimental data taken from ChEMBL document CHEMBL2218924, “A broad activity screen in support of a chemogenomic map for kinase signalling research and drug discovery” (Biochem J, 2013).

What was measured:
[1] = biological target: Serine/threonine-protein kinase SIK1 (Homo sapiens) (UniProt P57059); conditions: at 10 µM
[2] = biological target: SRSF protein kinase 2 (Homo sapiens) (UniProt P78362); conditions: at 10 µM
[3] = biological target: Serine/threonine-protein kinase 33 (Homo sapiens) (UniProt Q9BYT3); conditions: at 1 µM
[4] = biological target: Serine/threonine-protein kinase 33 (Homo sapiens) (UniProt Q9BYT3); conditions: at 10 µM
[5] = biological target: Serine/threonine-protein kinase PLK2 (Homo sapiens) (UniProt Q9NYY3); conditions: at 10 µM
[6] = biological target: Tyrosine-protein kinase SYK (Homo sapiens) (UniProt P43405); conditions: at 10 µM
[7] = biological target: T1, Mitogen-activated protein kinase kinase kinase 7 (Homo sapiens) (UniProt O43318); conditions: at 1 µM
T1 sequence (whole entry): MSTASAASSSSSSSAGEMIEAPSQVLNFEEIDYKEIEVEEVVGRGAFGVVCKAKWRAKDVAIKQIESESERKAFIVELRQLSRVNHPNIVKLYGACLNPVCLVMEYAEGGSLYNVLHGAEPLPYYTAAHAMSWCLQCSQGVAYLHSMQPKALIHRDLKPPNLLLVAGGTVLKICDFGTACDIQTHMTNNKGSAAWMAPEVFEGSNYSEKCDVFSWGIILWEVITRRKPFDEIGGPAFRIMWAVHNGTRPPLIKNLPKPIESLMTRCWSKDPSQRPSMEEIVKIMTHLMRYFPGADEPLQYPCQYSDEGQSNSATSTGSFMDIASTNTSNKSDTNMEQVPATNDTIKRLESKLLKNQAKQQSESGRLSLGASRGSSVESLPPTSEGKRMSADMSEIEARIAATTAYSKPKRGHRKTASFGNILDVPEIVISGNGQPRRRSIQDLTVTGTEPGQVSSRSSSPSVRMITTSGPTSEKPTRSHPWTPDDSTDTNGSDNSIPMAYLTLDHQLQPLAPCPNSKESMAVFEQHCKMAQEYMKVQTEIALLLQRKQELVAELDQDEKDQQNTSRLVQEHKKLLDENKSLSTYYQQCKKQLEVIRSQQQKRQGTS

[8] = biological target: T1, Mitogen-activated protein kinase kinase kinase 7 (Homo sapiens); conditions: at 10 µM
[9] = biological target: T2, Serine/threonine-protein kinase TAO1 (Homo sapiens) (UniProt Q7L7X3); conditions: at 1 µM
T2 sequence (whole entry): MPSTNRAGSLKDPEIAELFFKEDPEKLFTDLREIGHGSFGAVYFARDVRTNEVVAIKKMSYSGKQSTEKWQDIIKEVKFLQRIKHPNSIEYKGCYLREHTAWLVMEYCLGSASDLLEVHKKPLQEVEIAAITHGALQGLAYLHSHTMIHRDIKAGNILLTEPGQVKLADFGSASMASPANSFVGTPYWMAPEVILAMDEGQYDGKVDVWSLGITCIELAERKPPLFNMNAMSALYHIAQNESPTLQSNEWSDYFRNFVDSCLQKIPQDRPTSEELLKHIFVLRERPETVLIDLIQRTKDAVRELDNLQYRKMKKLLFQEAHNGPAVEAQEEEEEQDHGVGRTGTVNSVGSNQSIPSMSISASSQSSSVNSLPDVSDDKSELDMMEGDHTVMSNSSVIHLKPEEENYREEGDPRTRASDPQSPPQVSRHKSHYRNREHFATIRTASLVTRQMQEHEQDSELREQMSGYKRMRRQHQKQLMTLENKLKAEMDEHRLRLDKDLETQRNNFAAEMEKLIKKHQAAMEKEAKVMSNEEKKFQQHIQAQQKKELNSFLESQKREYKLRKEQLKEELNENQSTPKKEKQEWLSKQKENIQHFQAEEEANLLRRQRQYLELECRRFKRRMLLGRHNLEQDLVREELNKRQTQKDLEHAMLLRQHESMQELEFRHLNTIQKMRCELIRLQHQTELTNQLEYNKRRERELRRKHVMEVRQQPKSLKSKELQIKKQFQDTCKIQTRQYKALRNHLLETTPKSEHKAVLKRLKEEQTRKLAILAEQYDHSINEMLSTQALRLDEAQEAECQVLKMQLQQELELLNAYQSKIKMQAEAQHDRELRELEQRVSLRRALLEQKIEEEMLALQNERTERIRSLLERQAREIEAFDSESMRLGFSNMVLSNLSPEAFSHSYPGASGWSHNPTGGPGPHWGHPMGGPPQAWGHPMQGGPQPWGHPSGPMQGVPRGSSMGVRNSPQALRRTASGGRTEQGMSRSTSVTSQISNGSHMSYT

[10] = biological target: T2, Serine/threonine-protein kinase TAO1 (Homo sapiens); conditions: at 10 µM
[11] = biological target: T3, Serine/threonine-protein kinase TAO3 (Homo sapiens) (UniProt Q9H2K8); conditions: at 1 µM
T3 sequence (whole entry): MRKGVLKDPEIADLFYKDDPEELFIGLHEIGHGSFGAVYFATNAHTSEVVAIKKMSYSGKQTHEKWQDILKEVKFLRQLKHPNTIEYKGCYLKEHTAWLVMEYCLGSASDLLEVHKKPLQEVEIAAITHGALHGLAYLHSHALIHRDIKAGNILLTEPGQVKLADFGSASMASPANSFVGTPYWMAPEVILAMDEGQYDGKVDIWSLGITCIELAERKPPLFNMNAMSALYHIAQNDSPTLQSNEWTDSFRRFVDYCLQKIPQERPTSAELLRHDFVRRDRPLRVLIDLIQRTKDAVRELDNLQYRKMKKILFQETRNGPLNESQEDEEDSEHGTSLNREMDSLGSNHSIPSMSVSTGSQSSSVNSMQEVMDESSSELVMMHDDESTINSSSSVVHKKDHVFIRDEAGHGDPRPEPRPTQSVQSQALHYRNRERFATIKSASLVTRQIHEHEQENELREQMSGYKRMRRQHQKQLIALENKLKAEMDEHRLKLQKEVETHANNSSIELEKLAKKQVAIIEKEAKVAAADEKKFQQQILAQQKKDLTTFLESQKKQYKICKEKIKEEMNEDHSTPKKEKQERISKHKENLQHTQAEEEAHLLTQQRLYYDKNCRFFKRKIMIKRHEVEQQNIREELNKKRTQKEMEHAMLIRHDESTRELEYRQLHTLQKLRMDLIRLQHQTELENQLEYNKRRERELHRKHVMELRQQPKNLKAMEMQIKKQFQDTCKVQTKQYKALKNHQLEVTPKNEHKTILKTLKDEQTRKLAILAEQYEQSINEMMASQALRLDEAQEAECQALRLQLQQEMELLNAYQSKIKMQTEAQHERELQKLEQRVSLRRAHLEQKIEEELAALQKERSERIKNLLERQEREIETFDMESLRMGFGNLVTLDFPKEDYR

[12] = biological target: T3, Serine/threonine-protein kinase TAO3 (Homo sapiens); conditions: at 10 µM
[13] = biological target: SRSF protein kinase 1 (Homo sapiens) (UniProt Q96SB4); conditions: at 10 µM
[14] = biological target: Tyrosine-protein kinase SYK (Homo sapiens) (UniProt P43405); conditions: at 1 µM
[15] = biological target: T4, Serine/threonine-protein kinase TBK1 (Homo sapiens) (UniProt Q9UHD2); conditions: at 1 µM
T4 sequence (whole entry): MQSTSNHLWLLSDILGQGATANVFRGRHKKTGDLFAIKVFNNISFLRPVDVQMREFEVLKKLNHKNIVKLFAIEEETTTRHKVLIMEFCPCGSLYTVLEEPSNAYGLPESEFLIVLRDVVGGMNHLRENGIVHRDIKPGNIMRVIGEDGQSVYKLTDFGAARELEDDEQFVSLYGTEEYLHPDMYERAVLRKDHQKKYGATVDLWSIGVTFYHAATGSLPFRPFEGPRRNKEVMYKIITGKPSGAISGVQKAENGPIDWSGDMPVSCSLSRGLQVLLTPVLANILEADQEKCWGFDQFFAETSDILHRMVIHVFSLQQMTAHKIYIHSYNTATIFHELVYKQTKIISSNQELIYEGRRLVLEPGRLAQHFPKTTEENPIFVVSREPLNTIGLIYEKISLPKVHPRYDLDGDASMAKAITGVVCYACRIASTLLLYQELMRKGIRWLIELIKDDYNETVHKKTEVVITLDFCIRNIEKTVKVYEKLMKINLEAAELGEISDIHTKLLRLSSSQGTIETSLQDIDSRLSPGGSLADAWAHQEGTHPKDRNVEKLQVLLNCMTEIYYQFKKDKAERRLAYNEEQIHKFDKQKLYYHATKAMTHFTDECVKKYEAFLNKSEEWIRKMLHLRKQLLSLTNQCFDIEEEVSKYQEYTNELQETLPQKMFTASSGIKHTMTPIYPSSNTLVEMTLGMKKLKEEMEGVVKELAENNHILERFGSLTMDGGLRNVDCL

[16] = biological target: SRSF protein kinase 1 (Homo sapiens) (UniProt Q96SB4); conditions: at 1 µM
[17] = biological target: SRSF protein kinase 2 (Homo sapiens) (UniProt P78362); conditions: at 1 µM
[18] = biological target: T5, Serine/threonine-protein kinase TAO2 (Homo sapiens) (UniProt Q9UL54); conditions: at 1 µM
T5 sequence (whole entry): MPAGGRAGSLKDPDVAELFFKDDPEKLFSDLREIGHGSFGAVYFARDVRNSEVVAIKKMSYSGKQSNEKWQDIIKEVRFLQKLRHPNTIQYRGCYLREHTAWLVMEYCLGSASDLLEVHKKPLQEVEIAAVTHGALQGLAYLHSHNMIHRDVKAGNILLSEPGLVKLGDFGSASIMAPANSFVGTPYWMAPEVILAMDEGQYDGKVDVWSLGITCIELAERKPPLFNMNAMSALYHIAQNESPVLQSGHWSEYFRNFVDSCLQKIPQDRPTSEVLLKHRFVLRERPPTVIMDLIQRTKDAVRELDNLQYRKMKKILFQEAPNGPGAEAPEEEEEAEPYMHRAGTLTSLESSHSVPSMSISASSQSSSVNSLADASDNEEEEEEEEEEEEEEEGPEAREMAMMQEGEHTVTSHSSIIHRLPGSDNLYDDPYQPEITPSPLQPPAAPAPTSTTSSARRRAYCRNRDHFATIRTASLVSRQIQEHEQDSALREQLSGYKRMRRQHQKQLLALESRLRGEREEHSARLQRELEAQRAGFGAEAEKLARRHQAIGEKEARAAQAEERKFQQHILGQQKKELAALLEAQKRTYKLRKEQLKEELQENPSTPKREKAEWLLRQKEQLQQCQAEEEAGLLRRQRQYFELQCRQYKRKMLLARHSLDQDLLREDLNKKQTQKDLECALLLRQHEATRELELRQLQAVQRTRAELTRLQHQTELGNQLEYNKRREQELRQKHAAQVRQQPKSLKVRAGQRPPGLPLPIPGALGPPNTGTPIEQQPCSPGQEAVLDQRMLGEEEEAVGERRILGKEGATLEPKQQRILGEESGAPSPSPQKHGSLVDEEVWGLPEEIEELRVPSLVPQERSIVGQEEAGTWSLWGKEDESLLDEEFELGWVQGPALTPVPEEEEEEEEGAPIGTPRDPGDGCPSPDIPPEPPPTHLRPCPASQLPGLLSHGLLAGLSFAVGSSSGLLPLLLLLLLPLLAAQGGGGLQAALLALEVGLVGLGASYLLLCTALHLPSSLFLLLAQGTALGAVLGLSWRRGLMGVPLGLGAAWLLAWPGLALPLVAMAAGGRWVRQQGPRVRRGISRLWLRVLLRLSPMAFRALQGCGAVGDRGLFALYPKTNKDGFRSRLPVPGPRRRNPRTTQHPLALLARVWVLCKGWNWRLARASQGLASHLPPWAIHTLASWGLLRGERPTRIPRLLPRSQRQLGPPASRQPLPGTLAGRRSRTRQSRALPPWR

[19] = biological target: T5, Serine/threonine-protein kinase TAO2 (Homo sapiens); conditions: at 10 µM

SRSF protein kinase 2 (Homo sapiens), sequence (P78362 whole entry, looked up): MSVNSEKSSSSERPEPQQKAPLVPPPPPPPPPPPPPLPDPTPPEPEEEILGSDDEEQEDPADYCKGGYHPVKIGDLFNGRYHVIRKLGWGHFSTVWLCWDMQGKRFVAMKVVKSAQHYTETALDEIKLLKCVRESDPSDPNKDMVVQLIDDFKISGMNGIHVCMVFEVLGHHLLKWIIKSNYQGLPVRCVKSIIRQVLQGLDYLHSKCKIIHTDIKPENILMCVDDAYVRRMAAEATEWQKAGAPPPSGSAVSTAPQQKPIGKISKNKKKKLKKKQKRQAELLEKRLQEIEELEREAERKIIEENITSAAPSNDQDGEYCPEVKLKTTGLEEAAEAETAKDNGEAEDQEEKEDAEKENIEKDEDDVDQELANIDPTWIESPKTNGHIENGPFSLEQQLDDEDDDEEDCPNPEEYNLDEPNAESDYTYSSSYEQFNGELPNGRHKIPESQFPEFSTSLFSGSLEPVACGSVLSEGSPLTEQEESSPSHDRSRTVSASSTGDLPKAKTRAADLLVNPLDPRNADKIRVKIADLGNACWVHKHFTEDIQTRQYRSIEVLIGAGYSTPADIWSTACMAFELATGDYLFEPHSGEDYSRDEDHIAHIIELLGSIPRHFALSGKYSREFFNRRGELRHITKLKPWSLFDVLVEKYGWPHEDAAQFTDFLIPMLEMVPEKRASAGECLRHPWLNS
Serine/threonine-protein kinase 33 (Homo sapiens), sequence (Q9BYT3 whole entry, looked up): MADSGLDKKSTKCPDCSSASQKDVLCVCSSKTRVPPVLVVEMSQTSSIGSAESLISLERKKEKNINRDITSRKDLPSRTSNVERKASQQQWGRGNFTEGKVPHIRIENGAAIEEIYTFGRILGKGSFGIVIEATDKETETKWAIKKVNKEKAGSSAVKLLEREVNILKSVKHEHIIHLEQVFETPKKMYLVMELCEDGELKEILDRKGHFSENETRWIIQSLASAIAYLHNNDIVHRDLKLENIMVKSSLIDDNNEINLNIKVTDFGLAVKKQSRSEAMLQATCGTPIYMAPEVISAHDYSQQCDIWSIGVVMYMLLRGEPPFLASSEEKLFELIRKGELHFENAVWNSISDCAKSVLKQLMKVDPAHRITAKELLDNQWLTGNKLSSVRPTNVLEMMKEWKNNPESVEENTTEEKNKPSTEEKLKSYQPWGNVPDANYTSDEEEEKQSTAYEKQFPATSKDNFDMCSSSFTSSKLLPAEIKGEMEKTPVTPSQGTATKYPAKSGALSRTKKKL
SRSF protein kinase 1 (Homo sapiens), sequence (Q96SB4 whole entry): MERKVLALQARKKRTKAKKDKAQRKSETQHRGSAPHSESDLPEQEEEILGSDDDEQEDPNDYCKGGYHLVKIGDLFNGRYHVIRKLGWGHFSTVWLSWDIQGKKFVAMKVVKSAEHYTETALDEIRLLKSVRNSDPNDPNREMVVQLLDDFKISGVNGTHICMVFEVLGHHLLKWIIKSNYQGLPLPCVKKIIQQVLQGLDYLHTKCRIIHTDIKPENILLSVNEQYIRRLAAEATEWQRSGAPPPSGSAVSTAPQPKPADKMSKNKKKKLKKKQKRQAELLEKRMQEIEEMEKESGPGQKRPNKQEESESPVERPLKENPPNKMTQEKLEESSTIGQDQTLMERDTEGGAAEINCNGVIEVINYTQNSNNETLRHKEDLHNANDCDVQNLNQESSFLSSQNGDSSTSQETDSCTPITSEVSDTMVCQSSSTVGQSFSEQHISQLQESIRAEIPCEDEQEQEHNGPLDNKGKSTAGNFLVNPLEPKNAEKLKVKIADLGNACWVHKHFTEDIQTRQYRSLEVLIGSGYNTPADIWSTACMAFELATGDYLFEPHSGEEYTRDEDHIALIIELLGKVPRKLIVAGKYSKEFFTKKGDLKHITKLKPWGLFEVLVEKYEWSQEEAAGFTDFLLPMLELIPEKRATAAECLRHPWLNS
Serine/threonine-protein kinase SIK1 (Homo sapiens), sequence (P57059 whole entry): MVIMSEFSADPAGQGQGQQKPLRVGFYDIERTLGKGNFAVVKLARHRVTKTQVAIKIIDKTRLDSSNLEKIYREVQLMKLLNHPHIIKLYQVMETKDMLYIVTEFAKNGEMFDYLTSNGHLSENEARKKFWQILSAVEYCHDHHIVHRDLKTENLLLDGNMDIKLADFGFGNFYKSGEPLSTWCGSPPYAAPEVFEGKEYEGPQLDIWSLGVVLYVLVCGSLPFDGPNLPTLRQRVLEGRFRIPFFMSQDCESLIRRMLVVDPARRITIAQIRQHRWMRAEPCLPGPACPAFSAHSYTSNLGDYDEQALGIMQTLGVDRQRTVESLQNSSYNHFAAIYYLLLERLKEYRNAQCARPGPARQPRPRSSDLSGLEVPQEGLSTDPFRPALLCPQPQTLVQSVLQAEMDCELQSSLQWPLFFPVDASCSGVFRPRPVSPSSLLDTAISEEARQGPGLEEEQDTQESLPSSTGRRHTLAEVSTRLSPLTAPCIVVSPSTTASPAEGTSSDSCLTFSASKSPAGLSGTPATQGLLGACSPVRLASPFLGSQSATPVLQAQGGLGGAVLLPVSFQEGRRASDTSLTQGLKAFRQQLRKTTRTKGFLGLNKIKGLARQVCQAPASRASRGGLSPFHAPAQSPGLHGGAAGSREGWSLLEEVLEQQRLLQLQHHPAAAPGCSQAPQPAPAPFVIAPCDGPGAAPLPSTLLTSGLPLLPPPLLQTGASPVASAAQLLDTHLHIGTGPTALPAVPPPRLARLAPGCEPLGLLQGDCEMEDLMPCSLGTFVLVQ
Serine/threonine-protein kinase PLK2 (Homo sapiens), sequence (Q9NYY3 whole entry, looked up): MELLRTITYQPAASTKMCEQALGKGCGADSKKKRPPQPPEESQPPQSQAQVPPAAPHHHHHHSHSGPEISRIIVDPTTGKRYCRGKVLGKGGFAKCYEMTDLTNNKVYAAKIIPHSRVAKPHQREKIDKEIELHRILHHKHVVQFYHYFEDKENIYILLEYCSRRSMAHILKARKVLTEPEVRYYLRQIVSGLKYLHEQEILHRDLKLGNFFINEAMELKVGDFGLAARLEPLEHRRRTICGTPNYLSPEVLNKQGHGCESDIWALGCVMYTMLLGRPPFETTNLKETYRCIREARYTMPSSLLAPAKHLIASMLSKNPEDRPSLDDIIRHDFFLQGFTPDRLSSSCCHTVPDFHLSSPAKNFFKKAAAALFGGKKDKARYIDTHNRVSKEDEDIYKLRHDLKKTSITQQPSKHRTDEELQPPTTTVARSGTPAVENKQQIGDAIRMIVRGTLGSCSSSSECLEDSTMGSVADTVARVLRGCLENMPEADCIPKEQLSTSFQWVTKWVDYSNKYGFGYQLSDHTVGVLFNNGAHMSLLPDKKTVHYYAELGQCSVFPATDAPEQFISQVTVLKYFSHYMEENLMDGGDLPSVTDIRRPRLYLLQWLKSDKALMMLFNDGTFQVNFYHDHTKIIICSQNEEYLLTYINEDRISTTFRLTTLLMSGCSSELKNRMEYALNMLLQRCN

Work on `Nc1ncnc2c1cnn2-c1ccccc1` yielded a residual activity [1] of 138%, a residual activity [2] of 97% and a residual activity [3] of 97%. It also gave a residual activity [4] of 100%, a residual activity [5] of 97% and a residual activity [6] of 92%. It also gave a residual activity [7] of 89%, a residual activity [8] of 88% and a residual activity [9] of 94%. For the same molecule, the residual activity [10] was 80%, the residual activity [11] was 100% and the residual activity [12] was 87%.

`Fc1ccc(-c2nc3n(c2-c2ccncc2)CCS3)cc1` was tested, and the residual activity [13] was 93%, the residual activity [2] was 79% and the residual activity [8] was 88%. It also gave a residual activity [9] of 99%, a residual activity [10] of 83% and a residual activity [12] of 76%.

`Oc1cccc(-c2nc(N3CCOCC3)c3oc4ncccc4c3n2)c1` showed a residual activity [1] of -1%, a residual activity [5] of 98% and a residual activity [14] of 131%. The residual activity [6] was 94%, the residual activity [10] was 94% and the residual activity [12] was 93%. For the same molecule, the residual activity [15] was 82%.

Work on `CCOc1nc(NC(=O)Cc2cc(OC)ccc2OC)cc(N)c1C#N` yielded a residual activity [15] of 79%.

Molecule `CN(C)S(=O)(=O)c1ccc2c(c1)/C(=C/c1cc3c([nH]1)CCCC3)C(=O)N2` has a residual activity [16] of 20%, a residual activity [13] of 8% and a residual activity [17] of 34%. For the same molecule, the residual activity [2] was 14%, the residual activity [3] was 85% and the residual activity [4] was 93%. For the same molecule, the residual activity [14] was 97%, the residual activity [6] was 96% and the residual activity [7] was 100%. It also gave a residual activity [8] of 92%, a residual activity [9] of 37% and a residual activity [10] of 56%. It also gave a residual activity [18] of 93%, a residual activity [19] of 87% and a residual activity [11] of 89%. The residual activity [12] was 73% and the residual activity [15] was 74%.
